This is an account of results in PMC11006913.

Experiment [1] concerns the target NKX3-2 (Homo sapiens, UniProt P78367 192-278, P234S). In words: PBM; 200 nM protein, PBS. To be noted: dsDNA, one strand shown.
Experiment [2] deals with NKX3-2 (Homo sapiens, UniProt P78367 192-278). Put plainly: PBM; 200 nM protein, PBS. To be noted: dsDNA, one strand shown.
NKX3-2 (Homo sapiens, UniProt P78367 192-278), sequence (P78367 192-278): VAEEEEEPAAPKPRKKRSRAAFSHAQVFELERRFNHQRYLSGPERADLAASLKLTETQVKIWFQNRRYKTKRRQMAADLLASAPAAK

NKX3-2 (Homo sapiens, UniProt P78367 192-278, P234S), sequence (P78367 192-278 P234S): as the sequence (P78367 192-278) above, with P43S counted along it

On to GGCCTCAC, for which the binding signal in experiment [1] is 10.5 upbm affinity estimate (log intensity, higher = more binding, comparable within an allelic series); in experiment [2], 10.6 upbm affinity estimate (log intensity, higher = more binding, comparable within an allelic series).
As to AAGTGGGA, the binding signal was 12.6 upbm affinity estimate (log intensity, higher = more binding, comparable within an allelic series) in experiment [1] and 12.6 upbm affinity estimate (log intensity, higher = more binding, comparable within an allelic series) in experiment [2].
On to CACTTACG, for which the binding signal in experiment [1] is 12.7 upbm affinity estimate (log intensity, higher = more binding, comparable within an allelic series); in experiment [2], 12.8 upbm affinity estimate (log intensity, higher = more binding, comparable within an allelic series).
As for ACCGCTGG, the binding signal in experiment [1] is 10.5 upbm affinity estimate (log intensity, higher = more binding, comparable within an allelic series); in experiment [2], 10.5 upbm affinity estimate (log intensity, higher = more binding, comparable within an allelic series).
Consider CATCACTA, for which the binding signal is 11.5 upbm affinity estimate (log intensity, higher = more binding, comparable within an allelic series) in experiment [1] and 11.5 upbm affinity estimate (log intensity, higher = more binding, comparable within an allelic series) in experiment [2].
For the sequence ATATGAGG, the binding signal was 11.6 upbm affinity estimate (log intensity, higher = more binding, comparable within an allelic series) in experiment [1] and 11.6 upbm affinity estimate (log intensity, higher = more binding, comparable within an allelic series) in experiment [2].
Turning to GAGTGACA, the binding signal in experiment [1] is 11.4 upbm affinity estimate (log intensity, higher = more binding, comparable within an allelic series); in experiment [2] it was 11.5 upbm affinity estimate (log intensity, higher = more binding, comparable within an allelic series).
For the sequence CCTATGGC, the binding signal in experiment [1] is 10.6 upbm affinity estimate (log intensity, higher = more binding, comparable within an allelic series); in experiment [2], 10.6 upbm affinity estimate (log intensity, higher = more binding, comparable within an allelic series).
Turning to ACCAGGCT, the binding signal in experiment [1] is 10.6 upbm affinity estimate (log intensity, higher = more binding, comparable within an allelic series); in experiment [2], 10.6 upbm affinity estimate (log intensity, higher = more binding, comparable within an allelic series).
Take ACACACCG: the binding signal in experiment [1] is 10.6 upbm affinity estimate (log intensity, higher = more binding, comparable within an allelic series); in experiment [2], 10.6 upbm affinity estimate (log intensity, higher = more binding, comparable within an allelic series).
As to GAGTACAC, the binding signal is 12.1 upbm affinity estimate (log intensity, higher = more binding, comparable within an allelic series) in experiment [1] and 12.2 upbm affinity estimate (log intensity, higher = more binding, comparable within an allelic series) in experiment [2].
On to CGGTTACC, for which the binding signal in experiment [1] was 10.6 upbm affinity estimate (log intensity, higher = more binding, comparable within an allelic series); in experiment [2] it was 10.5 upbm affinity estimate (log intensity, higher = more binding, comparable within an allelic series).
For the sequence AGCATTCC, the binding signal was 10.4 upbm affinity estimate (log intensity, higher = more binding, comparable within an allelic series) in experiment [1] and 10.4 upbm affinity estimate (log intensity, higher = more binding, comparable within an allelic series) in experiment [2].
For AAAGTGGA, the binding signal in experiment [1] was 12.6 upbm affinity estimate (log intensity, higher = more binding, comparable within an allelic series); in experiment [2], 12.6 upbm affinity estimate (log intensity, higher = more binding, comparable within an allelic series).
As for CCAGGTTA, the binding signal in experiment [1] was 10.6 upbm affinity estimate (log intensity, higher = more binding, comparable within an allelic series); in experiment [2], 10.8 upbm affinity estimate (log intensity, higher = more binding, comparable within an allelic series).
On to AGTGCACT, for which the binding signal in experiment [1] was 12.3 upbm affinity estimate (log intensity, higher = more binding, comparable within an allelic series); in experiment [2], 12.6 upbm affinity estimate (log intensity, higher = more binding, comparable within an allelic series).
Take ATCCCGCC: the binding signal is 10.7 upbm affinity estimate (log intensity, higher = more binding, comparable within an allelic series) in experiment [1] and 10.7 upbm affinity estimate (log intensity, higher = more binding, comparable within an allelic series) in experiment [2].
For GCCCTCAA, the binding signal was 11.6 upbm affinity estimate (log intensity, higher = more binding, comparable within an allelic series) in experiment [1] and 11.7 upbm affinity estimate (log intensity, higher = more binding, comparable within an allelic series) in experiment [2].
For the sequence CAAAGAGG, the binding signal is 11.9 upbm affinity estimate (log intensity, higher = more binding, comparable within an allelic series) in experiment [1] and 12 upbm affinity estimate (log intensity, higher = more binding, comparable within an allelic series) in experiment [2].
For ACCACTTC, the binding signal is 12.8 upbm affinity estimate (log intensity, higher = more binding, comparable within an allelic series) in experiment [1] and 12.8 upbm affinity estimate (log intensity, higher = more binding, comparable within an allelic series) in experiment [2].
With ACCTCTTG, the binding signal in experiment [1] is 11.6 upbm affinity estimate (log intensity, higher = more binding, comparable within an allelic series); in experiment [2], 11.7 upbm affinity estimate (log intensity, higher = more binding, comparable within an allelic series).
GGCACTCA: the binding signal is 12.5 upbm affinity estimate (log intensity, higher = more binding, comparable within an allelic series) in experiment [1] and 12.6 upbm affinity estimate (log intensity, higher = more binding, comparable within an allelic series) in experiment [2].
For the sequence ACCACGGC, the binding signal is 10.5 upbm affinity estimate (log intensity, higher = more binding, comparable within an allelic series) in experiment [1] and 10.5 upbm affinity estimate (log intensity, higher = more binding, comparable within an allelic series) in experiment [2].
For the sequence AACGTGGC, the binding signal in experiment [1] was 10.5 upbm affinity estimate (log intensity, higher = more binding, comparable within an allelic series); in experiment [2] it was 10.5 upbm affinity estimate (log intensity, higher = more binding, comparable within an allelic series).
Take GCCGTGCC: the binding signal in experiment [1] is 10.6 upbm affinity estimate (log intensity, higher = more binding, comparable within an allelic series); in experiment [2], 10.6 upbm affinity estimate (log intensity, higher = more binding, comparable within an allelic series).
Consider GAGAGTAC, for which the binding signal in experiment [1] was 12 upbm affinity estimate (log intensity, higher = more binding, comparable within an allelic series); in experiment [2], 12.1 upbm affinity estimate (log intensity, higher = more binding, comparable within an allelic series).
Regarding CGCTGCGA, the binding signal in experiment [1] is 10.5 upbm affinity estimate (log intensity, higher = more binding, comparable within an allelic series); in experiment [2], 10.5 upbm affinity estimate (log intensity, higher = more binding, comparable within an allelic series).
With GCCGAGCC, the binding signal in experiment [1] was 10.8 upbm affinity estimate (log intensity, higher = more binding, comparable within an allelic series); in experiment [2] it was 10.7 upbm affinity estimate (log intensity, higher = more binding, comparable within an allelic series).
As for AAGTGCCA, the binding signal in experiment [1] was 12.6 upbm affinity estimate (log intensity, higher = more binding, comparable within an allelic series); in experiment [2], 12.8 upbm affinity estimate (log intensity, higher = more binding, comparable within an allelic series).
Regarding GAAGTGCC, the binding signal was 12.8 upbm affinity estimate (log intensity, higher = more binding, comparable within an allelic series) in experiment [1] and 12.9 upbm affinity estimate (log intensity, higher = more binding, comparable within an allelic series) in experiment [2].
